Values joined by “and” are separate entries in the source; they are usually repeats but may differ in a detail not shown here. Equal values may be shown once. Out of some 5,500 compounds screened, about 2,000 (36%) were called active. Inconclusive results (about 18%) are left out. No stated cut-off is given here; in the data, active means normalized growth mostly below about 0.91 (no sharp cut-off); inconclusive means no clear call, values can overlap the other calls; inactive means mostly above about 0.92. Some of the results follow.
Test: chemical genetic growth profiling, strain panel (AID 1159580);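 further: tested at 20 µM; growth read once vehicle control cultures reached saturation at 30 °C; 1 = growth at the plate median or of vehicle wells; lower values mean less growth of the strain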
Details: S. cerevisiae deletion strains, growth OD
[1] = locus YPL241C, strain CIN2, active compounds read low

Measured: normalized growth

CC(=O)OCC(=O)[C@@]1(O)CCC2C3CCC4=CC(=O)CC[C@]4(C)C3C(=O)C[C@@]21C (stereo not given in full)
inactive: locus YAL021C, strain ccr4, active compounds read low 0.988 | locus YAL026C, strain drs2, active compounds read low 1.01 | locus YAL030W, strain snc1, active compounds read low 0.985 | locus YBL061C, strain skt5, active compounds read low 0.965 | locus YBR009C, strain hhf1, active compounds read low 0.998 | locus YBR021W, strain FUR4, active compounds read low 1.01 | locus YBR023C, strain chs3, active compounds read low 0.989 | locus YBR171W, strain sec66, active compounds read low 0.969 | locus YBR229C, strain ROT2, active compounds read low 1.01 | locus YBR231C, strain swc5, active compounds read low 0.951 | locus YBR279W, strain paf1, active compounds read low 0.997 | locus YCL011C, strain gbp2, active compounds read low 1.01 | locus YCL016C, strain dcc1, active compounds read low 1.02 | locus YCL029C, strain bik1, active compounds read low 1.03 | locus YCL061C, strain MRC1, active compounds read low 0.982 | locus YCL069W, strain vba3, active compounds read low 0.98 | locus YCR088W, strain abp1, active compounds read low 0.98 | locus YDL005C, strain med2, active compounds read low 0.973 | locus YDL035C, strain GPR1, active compounds read low 1 | locus YDL040C, strain nat1, active compounds read low 0.963 | locus YDL074C, strain BRE1, active compounds read low 1.01 | locus YDL101C, strain DUN1, active compounds read low 1.01 | locus YDL134C, strain PPH21, active compounds read low 1 | locus YDL185W, strain tfp1, active compounds read low 1.03 | locus YDL192W, strain arf1, active compounds read low 1.03 | locus YDR001C, strain nth1, active compounds read low 0.974 | locus YDR069C, strain doa4, active compounds read low 0.98 | locus YDR101C, strain arx1, active compounds read low 1.02 | locus YDR137W, strain rgp1, active compounds read low 1 | locus YDR159W, strain sac3, active compounds read low 0.963 | locus YDR162C, strain NBP2, active compounds read low 1.01 | locus YDR195W, strain ref2 0.913 | locus YDR297W, strain sur2, active compounds read low 0.989 | locus YDR318W, strain mcm21, active compounds read low 1.01 | locus YDR334W, strain swr1, active compounds read low 0.968 | locus YDR335W, strain msn5, active compounds read low 0.969 | locus YDR388W, active compounds read low 1.03 | locus YDR392W, strain spt3, active compounds read low 1.04 | locus YDR502C, strain sam2, active compounds read low 1.04 | locus YEL003W, strain gim4, active compounds read low 0.968 | locus YEL037C, strain rad23, active compounds read low 0.976 | locus YEL061C, strain CIN8 (second series), active compounds read low 0.983 | locus YEL061C, strain CIN8, active compounds read low 1.01 | locus YER015W, strain faa2, active compounds read low 0.992 | locus YER016W, strain bim1, active compounds read low 0.988 | locus YER110C, active compounds read low 1.04 | locus YER111C, strain swi4, active compounds read low 0.971 | locus YER155C, strain BEM2 (second series), active compounds read low 0.97 | locus YER155C, strain BEM2, active compounds read low 1 | locus YER167W, strain BCK2, active compounds read low 1.01 | locus YFR010W, strain ubp6, active compounds read low 0.977 | locus YGL078C, strain dbp3, active compounds read low 1.03 | locus YGL086W, strain mad1, active compounds read low 0.994 | locus YGL167C, strain pmr1, active compounds read low 0.952 | locus YGL173C, strain kem1, active compounds read low 0.955 | locus YGL227W, strain vid30, active compounds read low 0.983 | locus YGL240W, strain doc1, active compounds read low 0.962 | locus YGL248W, strain PDE1, active compounds read low 1.02 | locus YGL253W, strain hxk2, active compounds read low 0.981 | locus YGR135W, strain pre9, active compounds read low 1.03 | locus YGR252W, strain gcn5, active compounds read low 1.05 | locus YHR013C, strain ard1, active compounds read low 0.991 | locus YHR027C, strain rpn1, active compounds read low 1 | locus YHR030C, strain SLT2, active compounds read low 1 and 0.999 | locus YHR079C, strain IRE1 (second series), active compounds read low 1.03 | locus YHR079C, strain IRE1, active compounds read low 0.996 | locus YHR094C, strain hxt1, active compounds read low 1.02 | locus YHR129C, strain ARP1, active compounds read low 1 | locus YHR142W, strain chs7, active compounds read low 0.978 | locus YHR200W, strain rpn10, active compounds read low 1.03 | locus YIL066C, strain RNR3, active compounds read low 1.01 | locus YIL073C, strain SPO22, active compounds read low 1.06 | locus YIL125W, strain kgd1, active compounds read low 1.02 | locus YIR030C, strain dcg1, active compounds read low 1.03 | locus YJL092W, strain hpr5, active compounds read low 0.968 | locus YJL095W, strain BCK1 (second series), active compounds read low 0.992 | locus YJL095W, strain BCK1, active compounds read low 1.02 | locus YJL115W, strain asf1, active compounds read low 0.985 | locus YJL129C, strain trk1, active compounds read low 0.922 | locus YJL134W, strain LCB3, active compounds read low 1.01 | locus YJL154C, strain vps35, active compounds read low 0.963 | locus YJL164C, strain tpk1, active compounds read low 1 | locus YJL166W, strain qcr8, active compounds read low 0.966 | locus YJL168C, strain set2, active compounds read low 1.03 | locus YJL187C, strain SWE1 (second series), active compounds read low 1.01 | locus YJR043C, strain POL32, active compounds read low 0.993 | locus YJR066W, strain TOR1, active compounds read low 0.973 | locus YJR075W, strain HOC1, active compounds read low 1.01 | locus YKL009W, strain mrt4, active compounds read low 1.02 | locus YKL068W, active compounds read low 1.02 | locus YKL085W, strain MDH1 (second series), active compounds read low 1.02 | locus YKL085W, strain MDH1, active compounds read low 1.02 | locus YKL160W, strain elf1, active compounds read low 0.961 | locus YKR001C, strain vps1, active compounds read low 1.04 | locus YKR026C, strain gcn3, active compounds read low 0.974 | locus YKR091W, strain srl3, active compounds read low 0.974 | locus YLL001W, strain dnm1, active compounds read low 0.93 | locus YLL026W, active compounds read low 0.994 | locus YLL041C, strain sdh2, active compounds read low 0.98 | locus YLR027C, strain aat2, active compounds read low 0.961 | locus YLR039C, strain RIC1, active compounds read low 1 | locus YLR058C, strain SHM2, active compounds read low 1.01 | locus YLR102C, strain apc9, active compounds read low 1.03 | locus YLR113W, strain HOG1, active compounds read low 0.986 | locus YLR221C, strain rsa3, active compounds read low 1.01 | locus YLR258W, strain gsy2, active compounds read low 0.995 | locus YLR262C, strain YPT6 (second series), active compounds read low 0.951 | locus YLR262C, strain YPT6, active compounds read low 1.05 | locus YLR268W, strain sec22, active compounds read low 1.04 | locus YLR320W, strain mms22, active compounds read low 0.993 | locus YLR330W, strain CHS5, active compounds read low 1.01 | locus YLR342W, strain FKS1 (second series), active compounds read low 0.987 | locus YLR342W, strain FKS1, active compounds read low 0.963 | locus YLR357W, strain rsc2, active compounds read low 0.974 | locus YLR370C, strain arc18, active compounds read low 0.973 | locus YLR371W, strain rom2, active compounds read low 1.02 | locus YLR384C, strain iki3, active compounds read low 0.974 | locus YLR418C, strain cdc73, active compounds read low 1.08 | locus YML016C, strain PPZ1, active compounds read low 1.01 | locus YML032C, strain rad52, active compounds read low 1.04 | locus YML120C, strain ndi1, active compounds read low 0.967 | locus YML124C, strain tub3, active compounds read low 1.03 | locus YMR058W, strain fet3, active compounds read low 0.971 | locus YMR078C, strain ctf18, active compounds read low 1.04 | locus YMR125W, strain sto1, active compounds read low 0.988 | locus YMR129W, active compounds read low 0.991 | locus YMR205C, strain PFK2, active compounds read low 0.983 | locus YMR223W, strain ubp8, active compounds read low 1.04 | locus YMR231W, strain pep5, active compounds read low 0.972 | locus YMR263W, strain SAP30, active compounds read low 1.01 | locus YMR307W, strain GAS1, active compounds read low 0.923 | locus YNL067W, strain RPL9B, active compounds read low 1.01 | locus YNL071W, strain lat1, active compounds read low 1.01 | locus YNL153C, strain GIM3, active compounds read low 1.01 | locus YNL183C, strain NPR1, active compounds read low 0.953 | locus YNL209W, strain ssb2, active compounds read low 0.998 | locus YNL233W, strain BNI4, active compounds read low 1.01 | locus YNL248C, strain rpa49, active compounds read low 1 | locus YNL250W, strain rad50, active compounds read low 1.05 | locus YNL271C, strain bni1, active compounds read low 1.04 | locus YNL298W, strain CLA4, active compounds read low 1.02 | locus YNL307C, strain MCK1, active compounds read low 1.02 | locus YNL322C, strain KRE1 (second series), active compounds read low 0.969 | locus YNL322C, strain KRE1, active compounds read low 1.01 | locus YNR049C, strain mso1, active compounds read low 0.977 | locus YNR052C, strain pop2, active compounds read low 1.02 | locus YOL012C, strain htz1 1.93 | locus YOL147C, strain pex11, active compounds read low 1.04 | locus YOR001W, strain rrp6, active compounds read low 0.951 | locus YOR061W, strain CKA2, active compounds read low 1.01 | locus YOR069W, strain VPS5, active compounds read low 1.01 | locus YOR070C, strain gyp1, active compounds read low 0.993 | locus YOR080W, strain dia2, active compounds read low 0.956 | locus YOR083W, strain WHI5, active compounds read low 0.959 | locus YOR106W, strain vam3, active compounds read low 0.966 | locus YOR136W, strain idh2, active compounds read low 1.03 | locus YOR144C, strain elg1, active compounds read low 1.02 | locus YOR184W, strain ser1, active compounds read low 1.05 | locus YOR231W, strain MKK1, active compounds read low 0.995 | locus YOR265W, strain rbl2, active compounds read low 0.991 | locus YOR270C, strain vph1, active compounds read low 0.978 | locus YOR290C, strain snf2, active compounds read low 1.01 | locus YOR316C, strain cot1, active compounds read low 1.03 | locus YPL051W, strain arl3, active compounds read low 0.989 | locus YPL055C, strain LGE1, active compounds read low 1 | locus YPL078C, strain atp4, active compounds read low 0.933 | locus YPL106C, strain sse1, active compounds read low 1.02 | locus YPL240C, strain hsp82, active compounds read low 0.984 | [1] 1 | locus YPL256C, strain CLN2, active compounds read low 0.962 | locus YPR119W, strain clb2, active compounds read low 1.03 | locus YPR141C, strain kar3, active compounds read low 1.04 | locus YPR163C, strain tif3, active compounds read low 1.05 | locus YPR167C, strain met16, active compounds read low 1.03 | strain wtn01, active compounds read low 1.04

C[C@]12C[C@H](O)[C@H]3[C@@H](CCC4=CC(=O)CC[C@@]43C)[C@@H]1CC[C@@H]2C(=O)CO
inactive: locus YAL040C, strain CLN3, active compounds read low 1.05 | locus YDR150W, strain NUM1, active compounds read low 1 | locus YDR363W, strain ESC2, active compounds read low 0.999 | locus YER002W, strain NOP16, active compounds read low 1.01 | locus YGR078C, strain PAC10, active compounds read low 1 | locus YNL175C, strain NOP13, active compounds read low 1.02 | locus YNL197C, strain WHI3, active compounds read low 1.02 | locus YNL224C, strain SQS1, active compounds read low 1.02 | locus YOR083W, strain WHI5 (second series), active compounds read low 1.02 | [1] 1
